Data: PubChem BioAssay AID720697 (Broad Institute, 2013)
Results with a measured potency or affinity are listed apart. Records with an inconclusive call do not appear. Unmarked numbers belong to inactive results.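 How the source made its calls: active means signal loss with fitted half-maximal concentration at or below twice the top valid tested dose in every test run; inconclusive means runs disagree, flat 30 to 70% signal loss, or poor fit; inactive means all runs flat, opposite direction, or potency beyond limit.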

Assay: general mammalian cell viability loss – inhibitor set, cherry-pick, set 2, cytotoxicity control for miR-122 modulator project, dose response (AID 720697);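 further: 0% = median of neutral control wells and -100% = MG132 positive control wells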
Conditions: HEK293T viability, CellTiter-Glo luminescence, 48 h; series mostly up to 26 µM; activity change, negative = cytotoxicity: at the top concentration

Row | SMILES | activity change, negative = cytotoxicity
1 | CCc1ccccc1NC(=O)CN(C)C(=O)Cn1ncc(Cl)c(Cl)c1=O | -65.2% [at 6 µM]
2 | CCCNC(=O)Nc1ccc2c(c1)OC[C@@H](C)N(CCC)C[C@H](C)[C@H](OC)CN(C)C2=O | 117%
3 | CN1C(=O)c2cc(NC(=O)c3cccc(F)c3)ccc2OC[C@H]2O[C@H](CC(=O)N3CCc4ccccc4C3)CC[C@H]21 | 62.5%
4 | CCN(C[C@H]1N[C@@H](CO)[C@@H]1c1ccc(C2=CCCC2)cc1)C(=O)c1cccnc1 | -38.7%
5 | C[C@H]1CN([C@@H](C)CO)C(=O)c2cc(C#Cc3cccnc3)cnc2O[C@H]1CN(C)S(=O)(=O)c1ccccc1F | 38.2%
6 | C/C=C/c1ccc([C@H]2[C@@H](CO)N(C(=O)C3CC3)[C@H]2CN(C)C(=O)CC2CC2)cc1 | 115%
7 | CCCC(=O)Nc1ccc2c(c1)C(=O)N(C)[C@@H]1CC[C@H](CC(=O)NCCOC)O[C@H]1CO2 | 109%
8 | CC(=O)N=c1scc(-c2ccccc2)n1-c1cccc(O)c1 | -11.9%
9 | COc1ccc(C#Cc2ccc3c(c2)O[C@@H](CN(C)C(=O)CN2CCOCC2)[C@@H](C)CN([C@H](C)CO)S3(=O)=O)cc1 | 107%
10 | CCCC#Cc1ccc2c(c1)O[C@H](CN(C)C(=O)COC)[C@H](C)CN([C@@H](C)CO)S2(=O)=O | 19%
11 | C[C@H]1CN([C@@H](C)CO)C(=O)c2cc(-c3ccc(C#N)cc3)cnc2O[C@H]1CN(C)C(=O)Nc1ccc(C(F)(F)F)cc1 | 33.3%
12 | CC(=O)Nc1ccc2c(c1)C(=O)N(C)[C@H]1CC[C@H](CC(=O)Nc3ccccc3Cl)O[C@@H]1CO2 | 111%
13 | COc1ccc2c(c1)C(C)=CC(C)(C)N2C(=O)CNCc1ccc2c(c1)OCO2 | 92.1%
14 | CN1C(=O)c2cc(NC(=O)Nc3ccccc3Cl)ccc2OC[C@H]2O[C@H](CC(=O)O)CC[C@H]21 | 68.5%
15 | CO[C@H]1CN(C)C(=O)c2cc(NC(C)=O)ccc2OC[C@@H](C)N(C(=O)c2ccccn2)C[C@H]1C | -42.3%
16 | COc1cccc(CNC(=O)C[C@H]2CC[C@@H]3[C@H](COc4ccc(NC(C)=O)cc4C(=O)N3C)O2)c1 | 104%
17 | COCC(=O)Nc1ccc2c(c1)C(=O)N(C)[C@H]1CC[C@@H](CC(=O)NC3CCCC3)O[C@H]1CO2 | 12.9%

Row | SMILES | activity change, negative = cytotoxicity
18 | COc1ccccc1-c1ccc2c(c1)O[C@@H](CN(C)S(=O)(=O)c1ccc(F)cc1)[C@@H](C)CN([C@@H](C)CO)S2(=O)=O | 52.6%
19 | COCC(=O)N(C)C[C@H]1Oc2cc(-c3ccccc3F)ccc2S(=O)(=O)N([C@H](C)CO)C[C@H]1C | 69.5%
20 | COCC(=O)N(C)C[C@H]1Oc2cc(-c3ccc(C#N)cc3)ccc2S(=O)(=O)N([C@H](C)CO)C[C@H]1C | 113%
21 | C[C@H](CO)N1C[C@H](C)[C@H](CN(C)S(=O)(=O)c2cccc(F)c2)Oc2ncc(C#CC3CCCCC3)cc2C1=O | -9.4%
22 | C/C=C/c1ccc([C@@H]2[C@H](CO)N[C@H]2CN(CC(C)C)C(=O)c2ccccn2)cc1 | 29.5%
23 | CN(C)CCNC(=O)C1CC(=O)N(c2ccc(F)c(Cl)c2)C1 (stereo not drawn) | 22.1%
24 | CN1C(=O)c2cc(NC(=O)Nc3ccc(Cl)cc3)ccc2OC[C@H]2O[C@H](CC(=O)NCCN3CCCCC3)CC[C@H]21 | 47.9% [at 23.5 µM]
25 | COC(=O)C[C@H]1CC[C@H]2[C@H](COc3ccc(NS(=O)(=O)c4ccc(F)cc4)cc3C(=O)N2C)O1 | 27.3%
26 | CCCNC(=O)N1[C@H](CNC(C)=O)[C@H](c2ccc(C3=CCCC3)cc2)[C@@H]1CO | 139%
27 | CO[C@@H]1CN(C)C(=O)c2cc(NC(=O)Nc3ccc(Cl)c(Cl)c3)ccc2OC[C@H](C)NC[C@H]1C | 31.4%
28 | Cc1ccccc1NC(=O)Nc1ccc2c(c1)C(=O)N(C)[C@@H]1CC[C@H](CC(=O)NCC3CC3)O[C@@H]1CO2 | 119%
29 | CNC(=O)C[C@H]1CC[C@@H]2[C@@H](COc3ccc(NC(=O)c4cccc(OC)c4)cc3C(=O)N2C)O1 | 125%
30 | CN1C(=O)c2cc(NC(=O)Cc3ccccc3)ccc2OC[C@H]2O[C@@H](CC(=O)NC3CCC3)CC[C@H]21 | 49.9%
31 | C[C@@H]1CN([C@H](C)CO)S(=O)(=O)c2ccc(C3=CCCC3)cc2O[C@@H]1CN(C)C(=O)Cc1ccncc1 | 139%
32 | COc1ccc(OC)c(Nc2cc(C)nc3ccc(C)cc23)c1 | -30% [at 6 µM]
33 | OC[C@H]1[C@@H](c2ccccc2)[C@H](CNCC2CCC2)N1CC1CC1 | 144%
